This is part of a sample that, as a whole, favours compounds with a hit. Of some 83,000 tested, about 20% had one in any assay.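 Method: cells in 96-well plates; compound added at one concentration; 48 h incubation; percent growth measured; values under 10 scored active.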 A number with no mark means an inactive call. The source made the active and inactive calls.
Experiments:
Test in all cases: NCI-60 one-dose screen, 48 h (100 = growth as untreated, 0 = no growth, -100 = all killed)
Settings in all cases: 10 µM
HCT-15 colon = test system: HCT-15 colon
HT29 colon = test system: HT29 colon
SNB-75 CNS = test system: SNB-75 CNS
SNB-19 CNS = test system: SNB-19 CNS
U251 CNS = test system: U251 CNS
PC-3 prostate = test system: PC-3 prostate
SK-MEL-5 melanoma = test system: SK-MEL-5 melanoma
UACC-62 melanoma = test system: UACC-62 melanoma
LOX IMVI melanoma = test system: LOX IMVI melanoma
SK-MEL-28 melanoma = test system: SK-MEL-28 melanoma

SMILES | growth (HCT-15 colon) | growth (HT29 colon) | growth (SNB-75 CNS) | growth (SNB-19 CNS) | growth (U251 CNS) | growth (PC-3 prostate) | growth (SK-MEL-5 melanoma) | growth (UACC-62 melanoma) | growth (LOX IMVI melanoma) | growth (SK-MEL-28 melanoma)
CCOC(=O)N/C(=C1/OCCN1C)[P+](c1ccccc1)(c1ccccc1)c1ccccc1 | 98.5% | 60.3% | 84.3% | 71.6% | 66.3% | 50.5% | 82.8% | 51% | 57.5% | 61.3%
Cc1ccc([N+](=O)[O-])c(C(=O)Nc2ccc(-c3ccc4c(c3)NC(=O)/C4=C\c3ccc[nH]3)cc2)c1 | -17.3% (active) | 46.5% | 42.7% | 30.6% | 6.92% (active) | 21.3% | 101% | 39.5% | 21.9% | 94.8%
O=c1oc2ccc(-c3ccc(F)cc3F)cc2c(=O)n1-c1ccc(Cl)c(C(F)(F)F)c1 | -12% (active) | 9.55% (active) | -4.03% (active) | 14.7% | 7.99% (active) | 0.205% (active) | -91.4% (active) | -54.1% (active) | -38.6% (active) | -20.1% (active)
COc1ccc(C(=O)/C=C/c2ccc(Cl)c(C(F)(F)F)c2)cc1S(N)(=O)=O | -99.9% (active) | -76.9% (active) | -33.7% (active) | -100% (active) | -68.7% (active) | -48.2% (active) | -89.4% (active) | -98.7% (active) | -91.4% (active) | -100% (active)
OCc1[nH]nc2cc(Nc3ncc4ccc(Br)c(OC5CCC(O)CC5)c4n3)ccc12 (stereo not given) | -5.87% (active) | -41.1% (active) | -44.1% (active) | 6.37% (active) | 8.55% (active) | 9.54% (active) | -99.1% (active) | -89.2% (active) | -81.5% (active) | -68.7% (active)
O=C(CSc1ccc(-c2ccc(Cl)cc2)nn1)Nc1ccc(Cl)c(C(F)(F)F)c1 | 25.9% | 40.6% | 58.6% | 71.9% | 73.1% | 71.9% | 55.9% | 32.7% | 47.3% | 66.9%
COc1ccc(-c2nc(-c3ccccc3)c(-c3ccccc3)n2-c2ccc(S(=O)(=O)Nc3ncccn3)cc2)cc1OC | 53.6% | 96.2% | 88.5% | 74.9% | 71.8% | 63.7% | 65.7% | 83.6% | 65.2% | 92.3%
N#Cc1c(-c2ccc(Cl)cc2)cc(-c2ccccc2)nc1OCc1ccccc1 | 36.1% | 65% | 74.7% | 89.8% | 60.2% | 40.1% | 54% | 62.3% | 65.7% | 86%
Brc1ccc(/C=N/Nc2ncnc3sc4c(c23)CCN(Cc2ccccc2)C4)cc1 | 58.3% | 4.77% (active) | -7.37% (active) | 99.9% | 61.1% | 61.6% | 94.8% | 90.3% | 46.9% | 41.9%
CO[C@@H]1CSS[C@H]1Cn1nc(-c2ccc(Oc3ccccc3)cc2)c2c(N)ncnc21 | 66.9% | 51.1% | 113% | 71.8% | 60% | 51.7% | 25.7% | -11.1% (active) | 53.7% | -0.701% (active)
O=C(CSc1nnc(-c2c[nH]c3ccccc23)n1-c1ccccc1)Nc1ccc(C(=O)/C=C/c2ccccc2Cl)cc1 | 67% | 91.6% | 80.3% | 84.8% | 65.7% | 61.2% | 89.8% | 72.1% | 56.6% | 96.3%
CC(C)c1ccc(C(=O)Nc2sc3c(c2C(N)=O)CCC(=O)C3=O)cc1 | 71.5% | 110% | 98.2% | 97.4% | 92.6% | 82.8% | 99.1% | 94.3% | 82.7% | 110%
CCCSc1nc(NC2CC2)c(C#N)c(-c2ccc(OC)cc2)n1 | 95.4% | 90.1% | 103% | 70.3% | 87.4% | 95.3% | 98.2% | 83.7% | 93.9% | 118%
COc1ccc(CN2[C@@H](C(=O)NCc3ccc(C(=O)NO)cc3)Cc3c([nH]c4ccccc34)[C@@H]2C)cc1 | 19.1% | 17.6% | 15.8% | 40.3% | 33% | 29% | -21.1% (active) | -20.9% (active) | 1.67% (active) | 17.6%
C=C(C)[C@@H]1CC[C@]2(C)[C@H](CC=C3[C@@H]4CC(C)(C)CC[C@]4(C(=O)N4CCOCC4)CC[C@]32C)[C@@]1(C)CCCN | -83.6% (active) | -91% (active) | -91.2% (active) | -93.7% (active) | -81.2% (active) | -79.8% (active) | -96.5% (active) | -93.8% (active) | -81.7% (active) | -97% (active)
COc1ccc(-c2nc(S(=O)(=O)c3ccccc3)c(S(C)(=O)=O)o2)cc1 | -73% (active) | -55.2% (active) | 77.1% | 84.4% | 12% | 78.2% | 66.5% | 33.5% | -85.3% (active) | -82.9% (active)
N#Cc1c(NC(=O)c2ccc(C(F)(F)F)cc2C(F)(F)F)sc2c1CCC(=O)C2 | -66% (active) | -57% (active) | 26.4% | 6.86% (active) | 8.82% (active) | 2.66% (active) | -97.6% (active) | -89.5% (active) | -15.1% (active) | -86.2% (active)
COC(=O)c1c(C(=O)OC)c2n(c1C)[C@@H]([C@@H](C)[C@H]1CC[C@H]3[C@@H]4CCC5=CC(=O)CC[C@]5(C)[C@H]4CC[C@]13C)SC2 | 22.2% | 32.9% | 51.1% | 54.2% | 38.9% | 8.05% (active) | -87% (active) | 40.6% | 28.4% | 43.1%
Cc1ccc(NC(=O)NCn2c(=O)[nH]c3ccccc3c2=O)cc1 | 92.1% | 109% | 29% | 52.6% | 61.5% | 84.1% | 85.1% | 60.9% | 83.7% | 94.5%
COc1ccc(OC)c(/C=N/NC(=O)c2ccc3nc(-c4ccc(Cl)cc4)[nH]c3c2)c1 | 41.8% | 79.7% | 72.8% | 54.3% | 74.3% | 41.5% | 31.2% | 75.7% | 65.4% | 85.4%
CN1CCN(c2ccc(C(=O)/C=C/c3cc(Br)ccc3F)cc2)CC1 | -22.6% (active) | -13.2% (active) | 40.1% | 56.5% | 23.8% | 37.1% | 18.6% | 64% | -91.8% (active) | 90.8%
CC1(c2ccccc2)NC(=O)N(CC(=O)Nc2ccc(C(=O)/C=C/C=C/c3ccccc3)cc2)C1=O (stereo not given) | 12.8% | 25.4% | 54.9% | 61.6% | 14.7% | 36.4% | 51.6% | 43.1% | 26% | 70.9%
COc1ccc(-c2nc(Nc3ccccc3S(N)(=O)=O)c3ccccc3n2)cc1 | 28.1% | 8.94% (active) | 109% | 57.7% | 3.82% (active) | 55.6% | 61.3% | 56.5% | -79.9% (active) | 76.7%
CN(C(=O)c1ccc(C(F)(F)F)cc1C(F)(F)F)c1sc2c(c1C#N)CCC(=O)C2 | 10.4% | 106% | 105% | 88.7% | -11.7% (active) | 0.435% (active) | 25.9% | 55.7% | 29.2% | 106%
CN1C(=O)N(C)C2SC(N/N=C/c3ccc(F)cc3)=NC21 (stereo not given) | 26.1% | 16.2% | 23.7% | 43.1% | 35.4% | 66.2% | 26.8% | 18.4% | 40% | 63.5%
Nc1nc(Nc2ccccc2)nn1Cc1c(Cl)cccc1Cl | 37.5% | 54.4% | 67.5% | 58% | 53.8% | 27.4% | 23.5% | 33.5% | 16.3% | 55.5%

From PubChem BioAssay (NCI)
